PNC assembly inh: inhibitors of perinucleolar compartment assembly; PC3M PTB-GFP, PNC prevalence imaging, 16 h; hits give low values; activity change (PNC), negative = inhibition, % at 10 µM; hit rate 3.1% among 140,000; AID 2417;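 active = readout at or below -70, meaning at least 70% loss of cells showing the perinucleolar compartment, a nuclear body marking cancer cells; inconclusive = readout between -30 and a set limit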;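 also: plate controls were DMSO wells for no effect and camptothecin positive control wells for full effect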
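Compounds are pinned in duplicate onto adhered PC3M cells stably expressing GFP-tagged PTB and incubated 16 h at 37 C. Cells are then fixed, nuclei stained with Hoechst, and PNC-positive cells counted.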
LMNA splice mod: LMNA splicing modulation; Potency, µM (titrated, usually from 46.1 µM), inactives show top-dose ratio change, negative = inhibition, usual class: inhibitors; HeLa LMNA splicing GFP/RFP minigene ratio, 48 h; AID 1487; hit rate 0.01% among 200,000; active = well fitted inhibition curve with a large enough effect in the signal ratio, with a control signal flat, not every such curve was filed as active; inconclusive = small, poorly fitted or top-dose-only effect, or effect the other way, or a change in a side signal; the % refers to the signal ratio; also: potency is read from the fitted curve at half-maximal effect
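S3 HeLa stable clones carrying a lamin A-EGFP splicing minigene plus DsRed2 were seeded at 600 cells/well in Opti-MEM with 2% FBS, pin-dosed and incubated 48 h at 37°C. Acumen cytometry (488 nm) gave the GFP/RFP total-intensity ratio.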
HPGD inh: blocks human HPGD enzyme activity; Potency, µM, for the others: at the highest dose activity change, negative = inhibition, actives largely listed as inhibitors; hit rate 4.3% among 150,000; AID 894; purified HPGD, NADH fluorescence kinetic, PGE2 substrate; also: potency is read from the fitted curve at half-maximal effect
Target sequence (P15428 whole entry, looked up): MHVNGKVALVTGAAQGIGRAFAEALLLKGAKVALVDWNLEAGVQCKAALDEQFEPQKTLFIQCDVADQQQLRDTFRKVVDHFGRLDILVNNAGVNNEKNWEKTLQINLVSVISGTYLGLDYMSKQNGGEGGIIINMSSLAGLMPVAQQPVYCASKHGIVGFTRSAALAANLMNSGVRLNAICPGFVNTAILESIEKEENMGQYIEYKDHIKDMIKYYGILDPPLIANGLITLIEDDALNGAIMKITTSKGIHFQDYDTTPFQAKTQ
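NADH formation kinetics: reaction with 30 uM PGE2 and 1 mM NAD+ (final), 20 nM enzyme, Tris-HCl pH 8 with Tween 20, after 15 min compound preincubation at room temperature. Fluorescence change, last versus first of five reads.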
ALDH1A1 inh: inhibitors of human aldehyde dehydrogenase 1A1; P00352; Purified ALDH1A1, NADH fluorescence, propionaldehyde substrate; Potency, µM (series often up to 75.3 µM), for inactives: at the highest dose activity, negative = inhibition, usual class: inhibitors; hit rate 7.3% among 220,000;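 also: potency is read from the fitted curve at half-maximal effect; plate controls were no enzyme wells and a reference inhibitor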
Target sequence (P00352 whole entry, looked up): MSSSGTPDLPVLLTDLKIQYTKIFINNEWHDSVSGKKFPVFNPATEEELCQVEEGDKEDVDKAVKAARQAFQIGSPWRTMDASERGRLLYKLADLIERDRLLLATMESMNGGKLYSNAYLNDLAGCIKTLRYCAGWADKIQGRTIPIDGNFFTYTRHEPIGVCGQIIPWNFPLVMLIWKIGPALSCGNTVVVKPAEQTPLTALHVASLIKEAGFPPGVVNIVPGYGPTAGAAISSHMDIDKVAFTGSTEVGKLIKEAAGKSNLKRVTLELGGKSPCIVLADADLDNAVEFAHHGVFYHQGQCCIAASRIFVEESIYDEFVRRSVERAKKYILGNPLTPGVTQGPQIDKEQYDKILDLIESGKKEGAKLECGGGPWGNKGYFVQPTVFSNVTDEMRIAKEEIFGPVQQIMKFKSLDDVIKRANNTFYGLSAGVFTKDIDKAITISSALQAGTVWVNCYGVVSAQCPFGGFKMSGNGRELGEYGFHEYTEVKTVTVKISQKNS
ALOX12 inhib: inhibitors of human 12-lipoxygenase (ALOX12); P18054; purified 12-hLO, xylenol orange hydroperoxide absorbance; Potency, µM (series often up to 57.1 µM), for inactives: at the highest dose activity change, negative = inhibition, usual class: inhibitors; hit rate 0.12% among 150,000; AID 1452; active = well fitted inhibition curve with a large enough effect; inconclusive = small, poorly fitted or top-dose-only effect; also: potency is read from the fitted curve at half-maximal effect; nearly all actives have a fitted effect of over 55% in size
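Hydroperoxide output read as Fe(III)-xylenol orange absorbance, 573-to-405 nm ratio, after 30 min reaction with 40 uM arachidonic acid. Enzyme: 150 nM purified human 12hLO, 15 min compound preincubation; 25 mM Hepes pH 7.0, room temperature.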
* hit, by the source's call; ? = inconclusive; . = not tested or not shown; ! = not active in a repeat; [ ] = another dose, or the depositor's remark. Most compounds without a hit are left out; they make up all but 10% or so of the library. Unless noted, calls follow the shape of the dose curve; as a rule, active = well fitted inhibition curve with a large enough effect (not every such curve was filed as active); inconclusive = small, poorly fitted or top-dose-only effect, or another doubt; inactive = no such curve, though single readings can be large or run the other way. Unless noted, % is scaled to controls: 0 for no effect and ±100 for the full control effect.

SMILES | PNC assembly inh | LMNA splice mod | HPGD inh | ALDH1A1 inh | ALOX12 inhib
CCN1C[C@]2(COC(=O)c3ccccc3N3C(=O)CC(C)C3=O)CC[C@H](OC)[C@@]34C5C[C@@H]6[C@@H](OC)C[C@@](O)(C5[C@H]6OC)[C@](O)([C@@H](OC)C23)[C@@H]14 (stereo partly specified) | . | . | . | -13% | .
CN1C(=O)/C(=C/c2ccc(N3CCCCCC3)o2)C(=O)NC1=S | 0 | 9% | -20% | ? | -5%
O=C(c1ccc2c(c1)ncn2C1CCCCC1)N1CCC2(CC1)OCCO2 | 56 | ? | 7.9µM* | -2% | 0%
Cc1nn(Cc2ccccc2)c(C)c1C=C1C(=O)NC(=S)NC1=O | ? | -2% | ? | ? | -4%
CCCSC(=O)Cl | . | . | -8% | -21% | 2%
COC(=O)CCCc1[se]c2ccccc2c1I | . | . | 22µM* | 32µM* | 0%[0.00818 µM]
Oc1ccc2c3c1O[C@@H]1[C@@H](O)CC[C@]4(O)[C@H](C2)N(CC2CCC2)CC[C@@]314 | . | . | . | . | -5%
CCCN(CCC)C1Cc2cc(OC)c(OC)cc2C1 | . | -13% | -17% | 22µM*! | -3%
O=C(N/N=C/c1c(O)n(-c2ccccc2)c(=O)[nH]c1=O)c1ccncc1 | ? | 1% | ? | ? | -2%
CN1CCN(c2ccc(S(=O)(=O)C(F)(F)F)cc2[N+](=O)[O-])CC1 | -98* | -5% | -10% | 13% | -7%
CCOP(=O)(NC(C)C)Oc1ccc(SC)c(C)c1 (stereo unspecified) | . | . | 5.6µM* | ? | -9%
COc1cc2[nH]c(=S)n(-c3ccccc3)c(=O)c2cc1OC | . | . | . | 1.6µM* | .
Cc1ccc(N2C(=O)NC(=O)/C(=C\C=C\c3ccco3)C2=O)cc1C | 34 | ? | 10µM* | ? | -18%
CN1CC[C@@]2(C)c3cc(OC(=O)Nc4ccccc4)ccc3N(C)[C@@H]12 | . | . | . | 11µM* | .
CCOP(=S)(OCC)SCSC(C)(C)C | . | . | -9% | ? | -2%
COc1ccc(/C=C2/C(=O)NC(=O)N(Cc3ccco3)C2=O)cc1 | . | . | . | 3% | .
CC1(C)C(C=C(Cl)Cl)C1C(=O)OC(C#N)c1cccc(Oc2ccccc2)c1 (stereo unspecified) | . | . | -3% | 25µM*! | 0%[0.00818 µM]
O=C1/C(=C/c2cc([N+](=O)[O-])ccc2Cl)N2CCC1CC2 | -11 | -3% | -8% | ? | 1%
CC1=C2C(=CO[C@H](C)[C@H]2C)C(=O)C(C(=O)O)=C1O | . | . | -6% | -2% | .
ClC(Cl)C(Cl)Cl | . | . | -12% | 12% | 0%
[O-][Cl+]O | . | . | -9% | 3% | 0%
COc1ccc(Cc2nccc3cc(OC)c(OC)cc23)cc1OC | 16 | ? | 14µM*! | -2% | ?
CCC1(CCSC(=N)N)C(=O)NC(=O)NC1=O | . | . | -5% | -1%[13.5 µM] | -1%[11.4 µM]
CCCCCCCCCC[Si](C)(C)CCC(=O)NC(Cc1ccc(C)cc1)c1ccccc1 (stereo unspecified) | . | ? | -7% | 5% | .
O=C1C=C2C=CC3C[C@@]2(O1)C1CCCCN31 (stereo partly specified) | . | . | 0% | -10% | -2%
SMILES | PNC assembly inh | LMNA splice mod | HPGD inh | ALDH1A1 inh | ALOX12 inhib
COc1ccc(CCNCc2sccc2C)cc1OC | . | . | . | -13% | .
CCC1C(=O)OC[C@H]1Cc1cncn1C (stereo partly specified) | . | . | -5% | 4% | -4%
O=c1c2ccccc2[se]n1-c1ccccc1 | 36 | ? | 0.63µM* | 0.22µM* | 3.2µM*
COc1ccc(CCn2c(O)c(C=NCc3cccnc3)c(=O)[nH]c2=O)cc1OC | 2 | 13% | -7% | -7% | -6%
Cc1ccc(C(=O)C2CN(C)CC2C(=O)c2ccc(C)cc2)cc1 (stereo unspecified) | 29 | 1% | -5% | 0% | -3%
Cn1c(O)c(/C=N/NC(=O)c2ccncc2)c(=O)[nH]c1=S | . | 10%[46 µM] | . | ? | .
COc1ccc(C2NCc3ccc4c(c3-n3cccc32)OCO4)cc1O (stereo unspecified) | -108* | ? | -12% | -6% | -8%
O=c1[nH]c(=S)n(Cc2ccco2)c(O)c1C=NCc1cccs1 | -16 | 1% | 25µM* | 7.9µM* | -13%
CCOC(=O)c1c(/N=C/c2c(O)n(-c3ccccc3F)c(=S)[nH]c2=O)sc2c1CCCC2 | ? | 7% | 22µM* | 1.3µM* | -12%
O=c1c2ccccc2nc(N2CCCC2)n1-c1ccccc1 | 22 | 3% | -29% | ? | -1%
Cc1ccc(C(=O)C2CN3CCC2CC3)cc1 (stereo unspecified) | -27 | ? | -10% | 28µM* | 7%
ClC(Cl)Cl | . | ? | -5% | -14% | 1%
c1ccc(CCN2CCOCC2)nc1 | . | . | -2% | -6%[13.5 µM] | 4%[11.4 µM]
CC(=O)[O-].CC(=O)[O-].O.O.O.[Pb+2] | . | . | 0% | 15µM* | -3%
CCCCC | . | ? | -1% | -4% | 0%
O=C(c1ccccc1)[C@H]1[C@H](c2ccccc2[N+](=O)[O-])N1C1CCCCC1 (stereo partly specified) | . | . | -20% | 3%[13.5 µM] | 1%[11.4 µM]
COC(=O)C(O)(c1ccc(NC(=S)NC(=O)c2ccccc2)cc1)C(F)(F)F (stereo unspecified) | -11 | ? | -6% | 25µM* | ?
O=C1/C(=C/c2cc3c(cc2Cl)OCO3)N2CCC1CC2 | -3 | -13% | 22µM* | 13µM* | -4%
O=C1NC(=O)N(c2ccc3c(c2)OCO3)C(=O)/C1=C/c1ccsc1 | . | 8%[46 µM] | . | ? | .
CC1COC2=C1C(=O)C(=O)c1c2ccc2c1CCCC2(C)C (stereo unspecified) | . | -11% | 20µM* | 22µM* | -6%[0.00818 µM]
CC(C)C(C)/C=C/C(C)C1CCC2C3=CC=C4CC(O)CCC4(C)C3CCC21C (stereo unspecified) | . | . | -11% | ? | -1%
O=c1[nH]c(=O)n(Cc2ccc(F)cc2)c(O)c1C=NCCCN1CCOCC1 | 20 | 8% | -7% | 3% | 1%
O=c1ccc(=O)[nH][nH]1 | . | . | -2% | ? | -3%
O=C1NC(=O)N(CCc2ccc(F)cc2)C(=O)/C1=C\C=C\c1ccccc1 | . | . | . | 1.6µM* | .
COc1cc(=O)[nH]c(SCc2c(F)c(F)c(F)c(F)c2F)n1 | 49 | 9% | 16µM* | -2% | -5%
O=C(O)[C@@H](O)[C@@H](O)C1[O][Sb][O][C@@H]1CO (stereo partly specified) | . | . | -12% | -19%[13.5 µM] | .
COC(=O)[C@H]1[C@H](c2ccccc2)C(=O)[C@@]2(O)c3ccccc3O[C@@]12c1ccccc1 | . | . | . | 1%[13.5 µM] | .
CN1CCN(Cc2ccccc2Sc2ccccc2)CC1 | -86* | 10% | -6% | 6% | -1%
